# Data taken from PubChem BioAssay (NCI).
# Compounds without any hit were thinned out: in the full panel of roughly 79,000, 15% have a hit. Values without a mark were called inactive. Activity calls are given as the source filed them. Cut-off read from the data, not from the text of the source: active = growth inhibition above about 70%; inactive = the rest.
# How the values were obtained:
# [1] = NCI Yeast Anticancer Drug Screen. Data for the rad50 strain (AID 155);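 note: 0% = growth of vehicle-only cultures of the same strain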; details: S. cerevisiae rad50 strain growth inhibition, hits give high values
# Method in brief: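 Cells are treated with compound, grown, and their growth is then scored against vehicle-only cultures of the same repair-deficient yeast strain.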
# [2] = NCI Yeast Anticancer Drug Screen. Data for the mec2-1 strain (AID 157); details: S. cerevisiae mec2-1 strain, hits give high values
# Method in brief: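 Compounds were applied to mec2-1 yeast cells. Their growth was then compared with that of vehicle-treated cultures to give growth inhibition.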
# [3] = NCI Yeast Anticancer Drug Screen. Data for the sgs1 mgt1 strain (AID 161);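 note: 0% = growth of cultures given vehicle only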; details: S. cerevisiae sgs1 mgt1 strain, hits give high values
# Method in brief: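 Percent growth inhibition was derived by comparing compound-exposed mutant yeast with vehicle-exposed cultures. The strain carries alterations in DNA damage repair.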
# [4] = NCI Yeast Anticancer Drug Screen. Data for the cln2 rad14 strain (AID 165);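 note: 0% = growth equal to vehicle treated cultures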; details: S. cerevisiae cln2 rad14 strain, hits give high values
# Method in brief: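 Strain: cln2 rad14 yeast, altered in cell cycle control and DNA damage repair. Read-out: growth inhibition vs vehicle.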
# [5] = NCI Yeast Anticancer Drug Screen. Data for the bub3 strain (AID 167); details: S. cerevisiae bub3 mutant strain, hits give high values
# Method in brief: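 Part of a panel of yeast mutants defective in DNA damage repair or cell cycle regulation. Each strain is grown with compound, and inhibition is calculated relative to solvent-treated cultures.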
# [6] = NCI Yeast Anticancer Drug Screen. Data for the mlh1 rad18 strain (AID 175); details: S. cerevisiae mlh1 rad18 strain growth inhibition, hits give high values
# Method in brief: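 A repair-deficient yeast strain is exposed to test compound, and growth is scored relative to vehicle-treated controls.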
# [7] = at 5.0 µM (retest, dose inferred, filed as 0.5)
# [8] = at 50.0 µM (retest, dose inferred, filed as 5.0)
SMILES,"growth inhibition [1, 7]","growth inhibition [1, 8]",growth inhibition ([1]; at 50.0 µM),"growth inhibition [2, 7]","growth inhibition [2, 8]",growth inhibition ([2]; at 50.0 µM),"growth inhibition [3, 7]","growth inhibition [3, 8]",growth inhibition ([3]; at 50.0 µM),"growth inhibition [4, 7]","growth inhibition [4, 8]",growth inhibition ([4]; at 50.0 µM),"growth inhibition [5, 7]","growth inhibition [5, 8]",growth inhibition ([5]; at 50.0 µM),"growth inhibition [6, 7]","growth inhibition [6, 8]",growth inhibition ([6]; at 50.0 µM)
CC[C@@]1(OP(=O)(O)O)C(=O)OCc2c1cc1n(c2=O)Cc2cc3ccccc3nc2-1,89% (active),92% (active),79.2% (active),33%,95% (active),87.1% (active),6%,-37%,80.7% (active),-11%,-58%,67%,14%,-15%,77.2% (active),49%,86% (active),74.2% (active)
CCCCCCCCNc1ccc(Cl)cc1,46%,96% (active),91.8% (active),26%,98% (active),93% (active),49%,97% (active),98.2% (active),25%,94% (active),81.2% (active),8%,97% (active),74.1% (active),40%,97% (active),98% (active)
S=P([S][Sn]([S]P(=S)(c1ccccc1)c1ccccc1)([c]1ccccc1)[c]1ccccc1)(c1ccccc1)c1ccccc1,22%,82% (active),34.9%,21%,73% (active),19.6%,33%,96% (active),91.9% (active),25%,48%,89.9% (active),24%,69%,89.2% (active),33%,92% (active),77.8% (active)
Cc1cccc[c]1[Sn]([Cl])([O][Sn]([Cl])([c]1ccccc1C)[c]1ccccc1C)[c]1ccccc1C,61%,97% (active),88.3% (active),46%,98% (active),90.8% (active),40%,98% (active),89% (active),20%,96% (active),88.3% (active),42%,98% (active),88.2% (active),85% (active),96% (active),89.5% (active)
O=C(/C=C/c1ccccc1)CCN1CCC2CCC(C2)C1 (configuration not stated),2%,55%,62.9%,9%,82% (active),93% (active),15%,54%,76.1% (active),11%,58%,27.6%,3%,79% (active),46.9%,8%,81% (active),79.5% (active)
O=C(CCn1[nH]c(=O)c(Cl)c(Cl)c1=O)NNc1ccc([N+](=O)[O-])cc1[N+](=O)[O-],4%,36%,35.8%,-7%,2%,-4.7%,1%,18%,-12.9%,-2%,1%,-2.45%,1%,19%,26.2%,2%,17%,88.2% (active)
CCCCCCCCCCCCNCc1ccc2c(c1)OCO2,98% (active),96% (active),98.8% (active),99% (active),97% (active),99.1% (active),99% (active),96% (active),57.8%,99% (active),96% (active),95.9% (active),99% (active),95% (active),98.7% (active),99% (active),95% (active),99% (active)
CCC(Cl)COP(=O)(OCC(Cl)CC)OC(c1ccc(Cl)c(Cl)c1)P(=O)(OCC(Cl)CC)OCC(Cl)CC (configuration not stated),8%,23%,55%,14%,11%,91.2% (active),-1%,7%,93% (active),-10%,1%,76.2% (active),-3%,9%,55.6%,7%,37%,85.7% (active)
Clc1ccc(C2=Nc3ccccc3SC(c3ccc(Cl)c(Cl)c3)C2)c(Cl)c1 (configuration not stated),16%,16%,64.2%,12%,12%,49.3%,1%,1%,63.3%,10%,10%,40.8%,9%,9%,70.4% (active),13%,13%,63.7%
